# In the supplement of paper PMC8728848:
# Shown is part of a subset that was picked to be rich in the strongest signals.
# B1: CC1G-10077 (Coprinopsis cinerea), A8NDT7 (protein)
# chain: MALNEGVYWIRNSRFTNKVLDLDAANVAKGTSILDFNEHGTFNENHNQLWIVERFQSRDTYLIRSVHSNLVLDLSQGLSANGTPILCWTQHGGTNQQWRIEWVKDDNKTPLYRIVSVATGTAISHNEDDSSAYTVAWSVDDGPKQLWSFDPFVTPLLYRLRVKSTSRVLDLAAASADNGTLALAWEQHTAITKRNQLWWLPYRSGAEEYTIQCLETSTVADLSGGNSGNGTPIYGWQSHGGRNQQWKFEPTSDSGDYYHIKNVEGGSVMDAYMNDSQKRVGGWSNNGGDNQKWLLDPLPSPGPGWVLIQNGGTGKFLCSTPSGDIGTADGPETVYDYSVQWRFIQREYTGVYHVVNRATGAYLRQIGTSMPSIGLAEENDDELKDWWMLETYDNSEIGLASIISRWTGNVLDHYGGVSVQALDNNTENSYRSWAIIPARDWLTSFSLVNGQGGLCLAAQYAREETRLSTTANVNDFHAQWVFRKPSGSSGYTIQNKYNNHYVGGTSARWELVVCCNKYFGIRNTSTQKYLAIEDGQVTFQDQDMTDRKQCWELCSGRATDTSGNDYDLIYMDDDLLEVMIPWVGDKQGDLKHYIEKRATKKPPKDKGGWQLPAAGLIKKPKFNDIRQLLQELIEQWEWDVVNEEREQIQTLVSIDEAEARRLLGRRPHPDIVAAYQRSRSSTLFRIDRQGYFNIAGDRYVNIQGQYGDDSYFHIALPVGVRFGREQIRRFLRDSLDRSTSVTITPTTCKPPSGGPDYNRDPDSDGDNSWIKWTIAVVGTSAIKHSEL
# What was measured:
# Test in all cases: glycan array binding signal (z-score within array); higher = stronger binding
# Settings in all cases: glycan notation: IUPAC condensed, linker removed
# [1] = molecular target: Fuc(a1-3)[Gal(b1-4)]GlcNAc(b1-2)Man(a1-3)[Fuc(a1-3)[Gal(b1-4)]GlcNAc(b1-2)Man(a1-6)]Man(b1-4)GlcNAc(b1-4)GlcNAc
# Procedure, shortened: (§1)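 Glycan array binding is given as a within-array Z-score, which can be read as non-binding when negative. The arrays, 3228 of them, came from the Consortium for Functional Glycomics database and were retained only where the protein sequence was available. Z-scores were averaged across arrays of the same protein sequence at different concentrations or buffers and across linkers.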
# [2] = molecular target: Fuc(a1-3)[Gal(b1-4)]GlcNAc(b1-3)Gal(b1-3)[Fuc(a1-4)]GlcNAc
# Procedure, shortened: as §1
# [3] = molecular target: Fuc(a1-3)[Gal3S(b1-4)]Glc
# Procedure, shortened: as §1
# [4] = molecular target: Fuc(a1-3)[GalNAc(b1-4)]GlcNAc
# Procedure, shortened: as §1
# [5] = molecular target: Gal(a1-3)Gal(b1-3)GlcNAc(b1-6)GalNAc
# Procedure, shortened: as §1
# Gal(a1-3)Gal(b1-4)GlcNAc = molecular target: Gal(a1-3)Gal(b1-4)GlcNAc
# Procedure, shortened: as §1
# [6] = molecular target: Gal(a1-3)Gal(b1-4)GlcNAc(b1-3)GalNAc
# Procedure, shortened: as §1
# [7] = molecular target: Gal(a1-3)Gal(b1-4)[Fuc(a1-3)]GlcNAc
# Procedure, shortened: as §1
# [8] = molecular target: Gal(b1-3)GlcNAc(b1-3)Gal(b1-3)GlcNAc
# Procedure, shortened: as §1
# [9] = molecular target: Gal(b1-3)GlcNAc(b1-3)Gal(b1-4)GlcNAc
# Procedure, shortened: as §1
# [10] = molecular target: Gal(b1-3)GlcNAc(b1-3)Gal(b1-4)[Fuc(a1-3)]GlcNAc
# Procedure, shortened: as §1
# Gal(b1-4)Glc6S = molecular target: Gal(b1-4)Glc6S
# Procedure, shortened: as §1
# [11] = molecular target: Gal(b1-4)GlcNAc(a1-6)Gal(b1-4)GlcNAc
# Procedure, shortened: as §1
# [12] = molecular target: Gal(b1-4)GlcNAc(b1-2)Man(a1-3)Man(b1-4)GlcNAc(b1-4)GlcNAc
# Procedure, shortened: as §1
# [13] = molecular target: Gal(b1-4)GlcNAc(b1-2)Man(a1-3)[GlcNAc(b1-4)][Gal(b1-4)GlcNAc(b1-2)Man(a1-6)]Man(b1-4)GlcNAc(b1-4)GlcNAc
# Procedure, shortened: as §1
# [14] = molecular target: Gal(b1-4)GlcNAc(b1-2)Man(a1-6)[GlcNAc(b1-2)Man(a1-3)]Man(b1-4)GlcNAc(b1-4)GlcNAc
# Procedure, shortened: as §1
# [15] = molecular target: Gal(b1-4)GlcNAc(b1-3)Gal(b1-4)GlcNAc(b1-3)Gal(b1-4)GlcNAc(b1-2)Man(a1-3)[Gal(b1-4)GlcNAc(b1-3)Gal(b1-4)GlcNAc(b1-3)Gal(b1-4)GlcNAc(b1-2)Man(a1-6)]Man(b1-4)GlcNAc(b1-4)GlcNAc
# Procedure, shortened: as §1
# [16] = molecular target: Gal(b1-4)GlcNAc(b1-3)Gal(b1-4)GlcNAc(b1-3)Gal(b1-4)GlcNAc(b1-2)Man(a1-3)[Gal(b1-4)GlcNAc(b1-3)Gal(b1-4)GlcNAc(b1-3)Gal(b1-4)GlcNAc(b1-2)Man(a1-6)]Man(b1-4)GlcNAc(b1-4)[Fuc(a1-6)]GlcNAc
# Procedure, shortened: as §1
# [17] = molecular target: Gal(b1-4)GlcNAc(b1-3)Gal(b1-4)GlcNAc(b1-3)Gal(b1-4)GlcNAc(b1-2)[Gal(b1-4)GlcNAc(b1-3)Gal(b1-4)GlcNAc(b1-3)Gal(b1-4)GlcNAc(b1-6)]Man(a1-6)[Gal(b1-4)GlcNAc(b1-3)Gal(b1-4)GlcNAc(b1-3)Gal(b1-4)GlcNAc(b1-2)Man(a1-3)]Man(b1-4)GlcNAc(b1-4)[Fuc(a1-6)]GlcNAc
# Procedure, shortened: as §1
# [18] = molecular target: Gal(b1-4)GlcNAc(b1-3)Gal(b1-4)GlcNAc(b1-3)Gal(b1-4)GlcNAc(b1-3)Gal(b1-4)GlcNAc(b1-2)Man(a1-3)[Gal(b1-4)GlcNAc(b1-3)Gal(b1-4)GlcNAc(b1-3)Gal(b1-4)GlcNAc(b1-3)Gal(b1-4)GlcNAc(b1-2)Man(a1-6)]Man(b1-4)GlcNAc(b1-4)[Fuc(a1-6)]GlcNAc
# Procedure, shortened: as §1
# [19] = molecular target: Gal(b1-4)GlcNAc(b1-3)Gal(b1-4)GlcNAc(b1-3)Gal(b1-4)GlcNAc(b1-3)Gal(b1-4)GlcNAc(b1-3)Gal(b1-4)GlcNAc(b1-2)Man(a1-3)[Gal(b1-4)GlcNAc(b1-3)Gal(b1-4)GlcNAc(b1-3)Gal(b1-4)GlcNAc(b1-3)Gal(b1-4)GlcNAc(b1-3)Gal(b1-4)GlcNAc(b1-2)Man(a1-6)]Man(b1-4)GlcNAc(b1-4)GlcNAc
# Procedure, shortened: as §1
# [20] = molecular target: Gal(b1-4)GlcNAc(b1-3)Gal(b1-4)GlcNAc(b1-3)Gal(b1-4)GlcNAc(b1-3)Gal(b1-4)GlcNAc(b1-3)Gal(b1-4)GlcNAc(b1-2)[Gal(b1-4)GlcNAc(b1-3)Gal(b1-4)GlcNAc(b1-3)Gal(b1-4)GlcNAc(b1-3)Gal(b1-4)GlcNAc(b1-3)Gal(b1-4)GlcNAc(b1-6)]Man(a1-6)[Gal(b1-4)GlcNAc(b1-3)Gal(b1-4)GlcNAc(b1-3)Gal(b1-4)GlcNAc(b1-3)Gal(b1-4)GlcNAc(b1-3)Gal(b1-4)GlcNAc(b1-2)Man(a1-3)]Man(b1-4)GlcNAc(b1-4)[Fuc(a1-6)]GlcNAc
# Procedure, shortened: as §1
# [21] = molecular target: Gal(b1-4)GlcNAc(b1-3)[Gal(b1-4)GlcNAc(b1-6)]Gal(b1-4)GlcNAc
# Procedure, shortened: as §1
# [22] = molecular target: Gal(b1-4)GlcNAc(b1-3)[GlcNAc(b1-6)]Gal(b1-4)GlcNAc
# Procedure, shortened: as §1
# Gal6S(b1-3)GlcNAc6S = molecular target: Gal6S(b1-3)GlcNAc6S
# Procedure, shortened: as §1
# Gal6S(b1-4)Glc = molecular target: Gal6S(b1-4)Glc
# Procedure, shortened: as §1
# [23] = molecular target: GalNAc(b1-4)GlcNAc(b1-3)GalNAc(b1-4)GlcNAc
# Procedure, shortened: as §1
# GalNAc(b1-4)GlcNAc6S = molecular target: GalNAc(b1-4)GlcNAc6S
# Procedure, shortened: as §1
# [24] = molecular target: GlcNAc(a1-4)Gal(b1-4)GlcNAc(b1-3)Gal(b1-4)GlcNAc
# Procedure, shortened: as §1
# [25] = molecular target: GlcNAc(b1-2)Man(a1-3)[GlcNAc(b1-4)][GlcNAc(b1-2)Man(a1-6)]Man(b1-4)GlcNAc(b1-4)[Fuc(a1-6)]GlcNAc
# Procedure, shortened: as §1
binder,measurement,setting,value
B1,glycan array binding signal (z-score),[1],-0.467
same,glycan array binding signal (z-score),[2],-0.51
same,glycan array binding signal (z-score),[3],-0.424
same,glycan array binding signal (z-score),[4],-0.4
same,glycan array binding signal (z-score),[5],1.19
same,glycan array binding signal (z-score),Gal(a1-3)Gal(b1-4)GlcNAc,0.177
same,glycan array binding signal (z-score),[6],-0.3
same,glycan array binding signal (z-score),[7],0.744
same,glycan array binding signal (z-score),[8],0.08
same,glycan array binding signal (z-score),[9],0.142
same,glycan array binding signal (z-score),[10],0.199
same,glycan array binding signal (z-score),Gal(b1-4)Glc6S,-0.024
same,glycan array binding signal (z-score),[11],3.26
same,glycan array binding signal (z-score),[12],1.15
same,glycan array binding signal (z-score),[13],0.424
same,glycan array binding signal (z-score),[14],3.12
same,glycan array binding signal (z-score),[15],2.19
same,glycan array binding signal (z-score),[16],3.5
same,glycan array binding signal (z-score),[17],3.22
same,glycan array binding signal (z-score),[18],3.19
same,glycan array binding signal (z-score),[19],3.72
same,glycan array binding signal (z-score),[20],3.25
same,glycan array binding signal (z-score),[21],1.18
same,glycan array binding signal (z-score),[22],3.85
same,glycan array binding signal (z-score),Gal6S(b1-3)GlcNAc6S,-0.314
same,glycan array binding signal (z-score),Gal6S(b1-4)Glc,0.062
same,glycan array binding signal (z-score),[23],4.2
same,glycan array binding signal (z-score),GalNAc(b1-4)GlcNAc6S,4.35
same,glycan array binding signal (z-score),[24],-0.431
same,glycan array binding signal (z-score),[25],-0.482
